# Measured potencies and affinities stand elsewhere. Square brackets hold non-standard residues; d marks the D form. Peptide text beside a SMILES is read from it. pGlu = O=C1CC[C@@H](C(=O)O)N1; Thz = O=C(O)[C@@H]1CSCN1
# Test system: Klebsiella pneumoniae
# Conditions: Concentration 20 uM; ASSAY_TEST Inhibition of Bacterial Growth; detection method Absorption (OD600); MEDIA CAMHB; plate type 384well; NBS; CORNING #3640; time 18 hr
row,SMILES,Inhibition
1,CCC1=C[C@H]2CN(C1)Cc1c([nH]c3ccccc13)[C@@](C(=O)OC)(c1cc3c(cc1OC)N(C)[C@H]1[C@@](O)(C(=O)OC)[C@H](OC(C)=O)[C@]4(CC)C=CCN5CC[C@]31[C@@H]54)C2.O=C(O)C(O)C(O)C(=O)O.O=C(O)C(O)C(O)C(=O)O,8.46%
2,Cl.O.O=C1N(c2ccccc2)c2ccccc2C1(Cc1ccncc1)Cc1ccncc1,9.02%
3,CC1=C(C(=O)O)N2C(=O)[C@@H](NC(=O)[C@H](N)c3ccccc3)[C@H]2SC1.O [CEPHALEXIN],2.49%
4,CO[C@H]1O[C@@H]2O[C@@]3(C)CC[C@H]4[C@H](C)CC[C@@H]([C@H]1C)[C@@]24OO3,9.17%
5,COc1cc(C(=O)NC2CCCNC2)cc(OC)c1OC (stereo not drawn) [TROXIPIDE],14.93%
6,CN(C)CC[C@@H](c1ccc(Br)cc1)c1ccccn1.O=C(O)/C=C\C(=O)O [DEXBROMPHENIRAMINE MALEATE],-0.14%
7,C[C@H](CS)C(=O)N1CCC[C@H]1C(=O)O [CAPTOPRIL],9.36%
8,COc1ccccc1OCC(O)COC(N)=O (stereo not drawn) [METHOCARBAMOL],10.57%
9,Cl.O=C(NCC1CCCCN1)c1cc(OCC(F)(F)F)ccc1OCC(F)(F)F (stereo not drawn),7.49%
10,COc1cc2c(cc1OC)C(=O)C(CC1CCN(Cc3ccccc3)CC1)C2.Cl (stereo not drawn) [DONEPEZIL HYDROCHLORIDE],5.21%
11,COc1cc(C(=O)NS(=O)(=O)c2ccccc2C)ccc1Cc1cn(C)c2ccc(NC(=O)OC3CCCC3)cc12 [ZAFIRLUKAST],3.3%
12,Cc1ccc(O)c([C@H](CCN(C(C)C)C(C)C)c2ccccc2)c1.O=C(O)C(O)C(O)C(=O)O [TOLTERODINE TARTRATE],6.3%
13,CN(Cc1cnc2nc(N)nc(N)c2n1)c1ccc(C(=O)N[C@@H](CCC(=O)O)C(=O)O)cc1.O,9.2%
14,CC1=C(CC(=O)O)c2cc(F)ccc2/C1=C\c1ccc([S+](C)[O-])cc1 (stereo not drawn),14.02%
15,C#C[C@]1(O)CC[C@H]2[C@@H]3CCC4=CC(=O)CC[C@@H]4[C@H]3CC[C@@]21CC [LEVONORGESTREL],13.61%
16,CN(C)CCC(c1ccc(Cl)cc1)c1ccccn1.O=C(O)/C=C\C(=O)O (stereo not drawn) [CHLORPHENIRAMINE MALEATE],2.46%
17,C[C@]12CCC(=O)C=C1CC[C@@H]1[C@@H]2C(=O)C[C@@]2(C)[C@H]1CC[C@]2(O)C(=O)CO [CORTISONE],16.58%
18,Cl.c1ccc2c(c1)CCCC2C1=NCCN1 (stereo not drawn) [TETRAHYDROZOLINE HYDROCHLORIDE],14.26%
19,CN1CCN(C2=Nc3ccccc3Oc3ccc(Cl)cc32)CC1.O=C(O)CCC(=O)O [LOXAPINE SUCCINATE],7.32%

row,SMILES,Inhibition
1,CN1CCC(=C2c3ccccc3CC(=O)c3sccc32)CC1.O=C(O)/C=C/C(=O)O [KETOTIFEN FUMARATE],1.04%
2,CC(CCc1ccccc1)NCC(O)c1ccc(O)c(C(N)=O)c1.Cl (stereo not drawn) [LABETALOL HYDROCHLORIDE],19.39%
3,CC(C)(C#N)c1cc(Cn2cncn2)cc(C(C)(C)C#N)c1 [ANASTROZOLE],-11.78%
4,O=C([O-])c1cc(=O)c2c(OCC(O)COc3cccc4oc(C(=O)[O-])cc(=O)c34)cccc2o1.[Na+].[Na+] [CROMOLYN SODIUM],6.64%
5,C#C[C@]1(O)CC[C@H]2[C@@H]3[C@H](C)CC4=C(CCC(=O)C4)[C@H]3CC[C@@]21C [TIBOLONE],12.38%
6,CN1CCN(c2nc3cc(C(F)(F)F)ccc3n3cccc23)CC1.O=C(O)/C=C\C(=O)O.O=C(O)/C=C\C(=O)O,7.65%
7,CC(C)NCC(O)COc1ccc(COCCOC(C)C)cc1.CC(C)NCC(O)COc1ccc(COCCOC(C)C)cc1.O=C(O)/C=C/C(=O)O (stereo not drawn) [BISOPROLOL FUMARATE],12.19%
8,CCCN[C@H]1CCc2nc(N)sc2C1 [PRAMIPEXOLE],5.86%
9,COc1ccc(-c2oc3c(CC=C(C)C)c(O[C@@H]4O[C@H](CO)[C@@H](O)[C@H](O)[C@H]4O)cc(O)c3c(=O)c2O[C@@H]2O[C@@H](C)[C@H](O)[C@@H](O)[C@H]2O)cc1 [ICARIIN],1.41%
10,CCCCNC(=O)NS(=O)(=O)c1ccc(C)cc1 [TOLBUTAMIDE],16.6%
11,Nc1c2c(nc3c1CCC3)CCCC2 [IPIDACRINE],15%
12,O=C1CC[C@@H](C(=O)N2CSC[C@H]2C(=O)O)N1 [PIDOTIMOD] ([pGlu]-[Thz]-OH),9.73%
13,Cc1nc(=O)c2cc(CN(C)c3ccc(C(=O)N[C@@H](CCC(=O)O)C(=O)O)s3)ccc2[nH]1 [RALTITREXED],9.17%
14,COc1cc(C)c(/C=C/C(C)=C/C=C/C(C)=C/C(=O)O)c(C)c1C [ACITRETIN],7.64%
15,CCOC(=O)N1CCC(=C2c3ccc(Cl)cc3CCc3cccnc32)CC1 [LORATADINE],12.62%
16,O=C1c2c(O)cc(O)cc2O[C@H](c2ccc(O)c(O)c2)[C@@H]1O,9.75%
17,O=C(O)c1cc2ccccc2c(Cc2c(O)c(C(=O)O)cc3ccccc23)c1O.OCCOCCN1CCN(C(c2ccccc2)c2ccc(Cl)cc2)CC1 [HYDROXYZINE PAMOATE],14.51%
18,Cl.O.c1cnc(N2CCN(Cc3ccc4c(c3)OCO4)CC2)nc1,3.33%
19,CS(=O)(=O)O.Oc1ccc(C2CNCCc3c2cc(O)c(O)c3Cl)cc1 (stereo not drawn) [FENOLDOPAM MESYLATE],10.68%

# Source: ChEMBL document CHEMBL4513141, “CO-ADD screening of NIH (USA) - Clinical Collection” (2021)
